Several values for one entry are separate records, joined by “and”; a condition that tells them apart may be missing. Equal entries are not always repeated. Results filed as inconclusive are left out. A structure can be active in one record and inactive in another. Activity calls are given as the source filed them. Unless noted, calls follow the shape of the dose curve; as a rule, active = well fitted curve in the direction sought with a large enough effect; inconclusive = small, poorly fitted or top-dose-only effect, or another doubt; inactive = no such curve, though single readings can be large; an effect the other way counts as inactive or inconclusive.
Assays:
C33A = assay: Primary qHTS to identify gynecologic anti-cancer compounds using libraries of approved drugs and bioactive compounds (AID 1345084); settings: Gynecologic cancer cell panel viability, ATPlite luminescence, 48 h; series mostly up to 57.5 µM; also: nearly all actives have a fitted effect of over 55% in size; also: potency is read from the fitted curve at half-maximal effect
In short: (§1)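 ATP-based viability (ATPlite), 1,000 cells/well, 16 h pre-incubation, 48 h compound at 37 C, 5% CO2, 15 min RT before read.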

CASKI = assay: as above; settings: Gynecologic cancer cell panel viability, ATPlite luminescence, 48 h; series mostly up to 57.5 µM
In short: as §1

Es-2 = assay: as above; settings: Gynecologic cancer cell panel viability, ATPlite luminescence, 48 h; series mostly up to 57.5 µM
In short: as §1

HeLa = assay: as above; settings: Gynecologic cancer cell panel viability, ATPlite luminescence, 48 h; series mostly up to 57.5 µM
In short: as §1

Hek293T = assay: as above; settings: Gynecologic cancer cell panel viability, ATPlite luminescence, 48 h, control line for the selectivity index; series mostly up to 57.5 µM
In short: as §1

OV90 = assay: as above; settings: Gynecologic cancer cell panel viability, ATPlite luminescence, 48 h; series mostly up to 57.5 µM
In short: as §1

PA-1 = assay: as above; settings: Gynecologic cancer cell panel viability, ATPlite luminescence, 48 h; series mostly up to 57.5 µM
In short: as §1

Tov-21-G = assay: as above; settings: Gynecologic cancer cell panel viability, ATPlite luminescence, 48 h; series mostly up to 57.5 µM
In short: as §1

Tov112D = assay: as above; settings: Gynecologic cancer cell panel viability, ATPlite luminescence, 48 h; series mostly up to 57.5 µM
In short: as §1

[1] = Drug repurposing screens with cells derived from glioblastoma tumor samples (AID 1345199); settings: GBM patient neurospheres viability, ATP luminescence, 48 h; also: nearly all actives have a fitted effect of over 40% in size; also: potency is read from the fitted curve at half-maximal effect; as to activity, negative = cell killing: % is scaled to controls: 0 for no effect and ±100 for the full control effect
In short: (§2)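 Four patient lines of CD133+ GBM neurospheres were screened at several concentrations; hits were retested in those lines plus three slower-growing GBM lines, using 48-hour treatment and ATP-based viability.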

astro = assay: as above; settings: viability, ATP luminescence, 48 h; series mostly up to 45.9 µM
In short: as §2

JEG-3 = assay: Primary qHTS to identify gynecologic anti-cancer compounds using libraries of approved drugs and bioactive compounds (AID 1345084); settings: Gynecologic cancer cell panel viability, ATPlite luminescence, 48 h; series mostly up to 57.5 µM; also: nearly all actives have a fitted effect of over 55% in size; also: potency is read from the fitted curve at half-maximal effect
In short: as §1

[2] = molecular target: Nuclear receptor subfamily 1 group I member 2 (Rattus norvegicus) (UniProt Q9R1A7); assay: qHTS assay for small molecule activators of the rat pregnane X receptor (rPXR) signaling pathway (AID 651751; call rule not given here; also: 0% is about no effect); settings: rPXR reporter cells, luciferase (One-Glo), 24 h
[3] = qHTS assay for small molecule activators of the human pregnane X receptor (PXR) signaling pathway (AID 720659; call rule not given here; also: 0% is about no effect); settings: DPX-2 HepG2 CYP3A4-luciferase, 24 h; series mostly up to 92.3 µM
CAOV3 = assay: Primary qHTS to identify gynecologic anti-cancer compounds using libraries of approved drugs and bioactive compounds (AID 1345084); settings: Gynecologic cancer cell panel viability, ATPlite luminescence, 48 h; series mostly up to 57.5 µM; also: nearly all actives have a fitted effect of over 55% in size; also: potency is read from the fitted curve at half-maximal effect
In short: as §1

SKOV3 = assay: as above; settings: Gynecologic cancer cell panel viability, ATPlite luminescence, 48 h; series mostly up to 57.5 µM
In short: as §1

[4] = at 45.9 µM (top of the series), tumour line B
[5] = at 45.9 µM (top of the series), tumour line D
[6] = at 46 µM (top of the series), tumour line A

Sequence of Nuclear receptor subfamily 1 group I member 2 (Rattus norvegicus) (Q9R1A7 whole entry, looked up): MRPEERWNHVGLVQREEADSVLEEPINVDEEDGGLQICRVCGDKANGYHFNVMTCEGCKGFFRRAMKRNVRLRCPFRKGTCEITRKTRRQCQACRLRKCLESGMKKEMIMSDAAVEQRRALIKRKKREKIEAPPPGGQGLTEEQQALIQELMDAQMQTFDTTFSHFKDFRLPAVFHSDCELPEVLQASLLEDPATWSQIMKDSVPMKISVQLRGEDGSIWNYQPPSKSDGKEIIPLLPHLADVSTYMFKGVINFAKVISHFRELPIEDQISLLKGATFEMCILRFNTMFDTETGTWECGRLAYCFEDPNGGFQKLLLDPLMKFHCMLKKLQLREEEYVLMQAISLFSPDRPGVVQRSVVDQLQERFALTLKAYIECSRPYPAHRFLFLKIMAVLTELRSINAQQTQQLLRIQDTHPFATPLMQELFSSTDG

O=C(O)c1ccc(=O)[nH]c1
inactive: Potency (C33A) | outcome (CASKI) | Potency (Es-2) | Potency (HeLa) | outcome (Hek293T) | Potency (OV90) | Potency (PA-1) | Potency (Tov-21-G) | Potency (Tov112D)

O=C1Nc2ccc(Cl)cc2C(c2ccccc2)=NC1O (stereo unspecified)
inactive: activity, negative = cell killing [1, 4] -7.13% | activity, negative = cell killing [1, 5] -25.5% | activity, negative = cell killing ([1]; at 91.6 µM (top of the series), tumour line B) -11.1% | activity, negative = cell killing ([1]; at 91.6 µM (top of the series), tumour line D) -11.5% | Potency (astro)
active: Potency ([1]; tumour line A) 39.8 µM

Nc1ccccc1C(=O)O
inactive: Potency (C33A) | outcome (CASKI) | Potency (Es-2) | Potency (HeLa) | outcome (Hek293T) | outcome (JEG-3) | Potency (OV90) | Potency (PA-1) | Potency (Tov-21-G) | Potency (Tov112D) | activity, negative = cell killing [1, 4] 2.36% | activity, negative = cell killing [1, 5] -8.9% | activity, negative = cell killing [1, 6] -2.87% | Potency (astro) | max response [2] -1.41% | outcome [3]

CC(C)=CC1C(C(=O)OCN2C(=O)C3=C(CCCC3)C2=O)C1(C)C (stereo unspecified)
inactive: Potency (C33A) | outcome (CASKI) | Potency (Es-2) | Potency (HeLa) | outcome (JEG-3) | Potency (OV90) | Potency (PA-1) | Potency (Tov-21-G) | Potency (Tov112D) | activity, negative = cell killing [1, 4] -18.8% | activity, negative = cell killing [1, 5] -12.7% | Potency (astro)

CC(C)[C@H]1C(=O)N2CCC[C@H]2[C@]2(O)O[C@](NC(=O)[C@@H]3C[C@@H]4c5cccc6[nH]cc(c56)C[C@H]4N(C)C3)(C(C)C)C(=O)N12
inactive: activity, negative = cell killing [1, 4] -21%
active: Potency ([1]; tumour line A) 7.08 µM

COc1cc(CC(C)N)cc(OC)c1OC (stereo unspecified)
active: Potency (Es-2) 15.8 µM | Potency (HeLa) 1.58 µM | Potency (PA-1) 2.51 µM | Potency (Tov-21-G) 0.708 µM
inactive: outcome (CAOV3) | outcome (CASKI) | outcome (Hek293T) | outcome (JEG-3) | activity, negative = cell killing ([1]; at 108 µM (top of the series), tumour line B) -12% | activity, negative = cell killing ([1]; at 108 µM (top of the series), tumour line D) -16.2%

C[C@@H]1CC2=CC(=O)CC[C@@H]2[C@H]2CC[C@@]3(C)[C@@H](CC[C@]3(C)O)[C@@H]21
inactive: Potency (C33A) | outcome (CASKI) | Potency (Es-2) | Potency (HeLa) | outcome (Hek293T) | outcome (JEG-3) | Potency (PA-1) | outcome (SKOV3) | Potency (Tov-21-G) | Potency (Tov112D)

Clc1ccc2c(c1)C(c1ccccc1)=NCc1nncn1-2
inactive: activity, negative = cell killing [1, 4] -7.06% | activity, negative = cell killing [1, 5] 3.75% | Potency (astro)

O=C(O)/C=C\C(=O)O
inactive: activity, negative = cell killing [1, 4] 0.272% | activity, negative = cell killing [1, 5] -6.85% | activity, negative = cell killing [1, 6] -28.3% | activity, negative = cell killing ([1]; at 46.1 µM (top of the series), tumour line C) 3.02%

O=c1c(C2CC(c3ccc(-c4ccc(Br)cc4)cc3)Cc3ccccc32)c(O)sc2ccccc12 (stereo unspecified)
inactive: Potency (C33A) | outcome (CASKI) | Potency (Es-2) | outcome (Hek293T) | Potency (PA-1) | outcome (SKOV3) | Potency (Tov112D)

O=C(Nc1ccc(Br)cc1)c1cc(Br)cc(Br)c1O
inactive: Potency (C33A) | outcome (CASKI) | outcome (Hek293T) | Potency (PA-1) | outcome (SKOV3) | Potency (Tov-21-G) | Potency (Tov112D)
active: Potency (astro) 7.08 µM

C[C@]12CCC(=O)C=C1CC[C@@H]1[C@@H]2CC[C@@]2(C)[C@H]1CC[C@]2(C)O
active: Potency (HeLa) 22.4 µM | Potency ([1]; tumour line A) 12.6 µM and 20 µM
inactive: Potency (C33A) | outcome (CASKI) | Potency (Es-2) | outcome (Hek293T) | outcome (JEG-3) | Potency (OV90) | Potency (PA-1) | Potency (Tov-21-G) | Potency (Tov112D) | activity, negative = cell killing [1, 4] -4.4% and -14.4% | activity, negative = cell killing [1, 5] -24.9% and -19.8% | Potency (astro)

CCN(CC)C(=O)[C@@H]1C=C2c3cccc4[nH]cc(c34)C[C@H]2N(C)C1
inactive: Potency (C33A) | outcome (CASKI) | Potency (Es-2) | Potency (HeLa) | outcome (Hek293T) | outcome (JEG-3) | Potency (Tov-21-G) | Potency (Tov112D) | activity, negative = cell killing [1, 4] -17.8% | activity, negative = cell killing ([1]; at 194 µM (top of the series), tumour line B) -16.6%

COc1ccc2c(c1OC)C(=O)O[C@H]2[C@@H]1c2cc3c(cc2CCN1C)OCO3
inactive: Potency (C33A) | outcome (CASKI) | Potency (Es-2) | Potency (HeLa) | outcome (Hek293T) | outcome (JEG-3) | Potency (OV90) | Potency (PA-1) | Potency (Tov-21-G) | Potency (Tov112D) | activity, negative = cell killing [1, 4] 0.565% | activity, negative = cell killing [1, 5] -4.13% | Potency (astro)

CN1C[C@H](C(=O)N[C@]2(C)O[C@@]3(O)[C@@H]4CCCN4C(=O)[C@H](Cc4ccccc4)N3C2=O)C=C2c3cccc4[nH]cc(c34)C[C@H]21
inactive: activity, negative = cell killing [1, 4] -13.4% | max response [2] 10% and -0.133%
active: Potency ([1]; tumour line A) 14.1 µM

CC(C(=O)c1ccccc1)N(C)C (stereo unspecified)
inactive: outcome (CAOV3) | outcome (CASKI) | Potency (Es-2) | Potency (HeLa) | outcome (JEG-3) | Potency (OV90) | Potency (PA-1) | outcome (SKOV3) | Potency (Tov-21-G) | Potency (Tov112D)

CCCCCN(C)CCC(O)(P(=O)(O)O)P(=O)(O)O
inactive: activity, negative = cell killing [1, 4] -6.41% | activity, negative = cell killing [1, 5] -6.48% | activity, negative = cell killing [1, 6] -14.8% | Potency (astro)

From PubChem BioAssay (NCATS)
